# According to paper PMC7862700, “An all-to-all approach to the identification of sequence-specific readers for epigenetic DNA modifications on cytosine”:
# How the values were obtained:
# Test in all cases: DAPPL (digital affinity profiling via proximity ligation, sequencing); 10 mM Tris-HCl pH 7.5, 50 mM NaCl, 1 mM DTT, 4% glycerol, room temperature, 30 min; GST-TFs on glutathione beads, 16-mer random dsDNA library, 0.1% formaldehyde crosslink after washing; high values mean tight binding
# Conditions in all cases: protein: recombinant; tags: N-terminal GST; dsDNA, one strand shown
# [1] = target: T1, FEV (Homo sapiens, UniProt Q99581 1-238)
# T1 sequence: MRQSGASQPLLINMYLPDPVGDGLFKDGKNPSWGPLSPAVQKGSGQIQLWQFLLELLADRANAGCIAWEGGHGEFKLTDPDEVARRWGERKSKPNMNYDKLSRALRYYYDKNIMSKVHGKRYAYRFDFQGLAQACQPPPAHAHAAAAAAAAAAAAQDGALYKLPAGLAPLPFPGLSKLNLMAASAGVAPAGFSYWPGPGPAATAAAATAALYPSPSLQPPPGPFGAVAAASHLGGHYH
# Outline: (§1)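 Human transcription factors carrying a GST fusion were produced in yeast, bound to glutathione beads, tagged with DNA barcodes and pooled together with a tag-only sample. Each pool was held with 200 nmole of a random double-stranded 16-mer DNA library in Tris/NaCl/DTT/glycerol buffer for 30 min at room temperature, then washed, crosslinked in 0.1% formaldehyde, proximity-ligated with BsaI/T4 ligase (1 h, 37 °C), PCR-amplified and sequenced on an Illumina NextSeq500. Binding signal is the read frequency of each hexamer for a given factor divided by its frequency in the tag-only sample.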
# [2] = target: ETV5 (Homo sapiens, UniProt P41161 1-510)
# Outline: as §1
# [3] = target: T2, SPIC (Homo sapiens, UniProt Q8N5J4 1-248)
# T2 sequence: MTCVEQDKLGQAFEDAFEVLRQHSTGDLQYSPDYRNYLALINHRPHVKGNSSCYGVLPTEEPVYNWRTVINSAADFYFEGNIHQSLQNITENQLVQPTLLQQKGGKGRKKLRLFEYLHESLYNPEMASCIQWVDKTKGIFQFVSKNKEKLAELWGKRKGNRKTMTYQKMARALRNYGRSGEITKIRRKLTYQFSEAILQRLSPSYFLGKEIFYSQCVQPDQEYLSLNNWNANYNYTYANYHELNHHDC
# Outline: as §1
# [4] = target: ELF4 (Homo sapiens, UniProt Q99607 1-663)
# Outline: as §1
# [5] = target: T3, ERF (Homo sapiens, UniProt P50548 1-548)
# T3 sequence: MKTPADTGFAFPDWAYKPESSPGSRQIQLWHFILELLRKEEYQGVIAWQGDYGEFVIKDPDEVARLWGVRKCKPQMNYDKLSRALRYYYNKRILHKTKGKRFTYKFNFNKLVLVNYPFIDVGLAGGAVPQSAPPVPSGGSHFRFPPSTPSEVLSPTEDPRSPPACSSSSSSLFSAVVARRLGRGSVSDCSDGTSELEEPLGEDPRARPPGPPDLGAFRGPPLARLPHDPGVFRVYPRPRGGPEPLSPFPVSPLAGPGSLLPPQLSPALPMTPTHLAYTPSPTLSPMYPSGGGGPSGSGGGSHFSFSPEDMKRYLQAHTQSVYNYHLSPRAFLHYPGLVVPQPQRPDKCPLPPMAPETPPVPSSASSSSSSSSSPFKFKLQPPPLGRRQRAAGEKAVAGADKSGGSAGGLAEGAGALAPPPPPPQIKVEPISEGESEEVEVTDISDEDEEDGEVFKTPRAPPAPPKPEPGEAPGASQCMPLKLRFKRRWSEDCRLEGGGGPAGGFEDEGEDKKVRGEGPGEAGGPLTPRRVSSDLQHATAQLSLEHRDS
# Outline: as §1
# [6] = target: T4, ETS2 (Homo sapiens, UniProt P15036 1-469)
# T4 sequence: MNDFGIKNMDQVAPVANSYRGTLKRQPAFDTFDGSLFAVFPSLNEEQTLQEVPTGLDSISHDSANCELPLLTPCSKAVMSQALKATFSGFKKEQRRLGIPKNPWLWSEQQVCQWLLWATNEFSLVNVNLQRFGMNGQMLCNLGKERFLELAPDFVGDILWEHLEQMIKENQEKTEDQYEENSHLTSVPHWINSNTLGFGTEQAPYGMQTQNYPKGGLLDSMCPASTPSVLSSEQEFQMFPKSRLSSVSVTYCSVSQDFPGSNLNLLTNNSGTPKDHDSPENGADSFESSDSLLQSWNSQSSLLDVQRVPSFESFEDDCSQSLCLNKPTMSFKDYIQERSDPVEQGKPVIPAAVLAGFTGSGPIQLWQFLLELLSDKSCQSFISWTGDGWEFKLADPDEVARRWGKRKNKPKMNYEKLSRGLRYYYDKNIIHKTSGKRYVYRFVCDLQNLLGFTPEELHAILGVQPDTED
# Outline: as §1
# [7] = target: T5, SPDEF (Homo sapiens, UniProt O95238 1-335)
# T5 sequence: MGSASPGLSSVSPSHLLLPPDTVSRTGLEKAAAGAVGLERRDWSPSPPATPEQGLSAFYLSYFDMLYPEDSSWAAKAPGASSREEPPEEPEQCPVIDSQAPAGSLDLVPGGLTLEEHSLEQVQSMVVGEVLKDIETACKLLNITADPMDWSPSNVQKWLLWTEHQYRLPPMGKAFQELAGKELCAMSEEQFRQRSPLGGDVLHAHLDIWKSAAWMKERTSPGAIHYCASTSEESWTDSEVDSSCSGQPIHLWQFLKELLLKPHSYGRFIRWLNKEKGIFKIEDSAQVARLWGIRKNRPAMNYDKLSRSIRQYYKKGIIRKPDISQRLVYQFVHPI
# Outline: as §1
# [8] = target: T6, ETV3 (Homo sapiens, UniProt P41162-2 1-143)
# T6 sequence: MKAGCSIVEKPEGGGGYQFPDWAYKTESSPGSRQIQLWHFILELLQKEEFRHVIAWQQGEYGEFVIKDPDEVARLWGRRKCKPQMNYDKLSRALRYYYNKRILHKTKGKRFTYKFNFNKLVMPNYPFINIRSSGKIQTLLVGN
# Outline: as §1
# [9] = target: ETV6 (Homo sapiens, UniProt P41212 1-452)
# Outline: as §1
# Sequence of ETV5 (P41161 whole entry): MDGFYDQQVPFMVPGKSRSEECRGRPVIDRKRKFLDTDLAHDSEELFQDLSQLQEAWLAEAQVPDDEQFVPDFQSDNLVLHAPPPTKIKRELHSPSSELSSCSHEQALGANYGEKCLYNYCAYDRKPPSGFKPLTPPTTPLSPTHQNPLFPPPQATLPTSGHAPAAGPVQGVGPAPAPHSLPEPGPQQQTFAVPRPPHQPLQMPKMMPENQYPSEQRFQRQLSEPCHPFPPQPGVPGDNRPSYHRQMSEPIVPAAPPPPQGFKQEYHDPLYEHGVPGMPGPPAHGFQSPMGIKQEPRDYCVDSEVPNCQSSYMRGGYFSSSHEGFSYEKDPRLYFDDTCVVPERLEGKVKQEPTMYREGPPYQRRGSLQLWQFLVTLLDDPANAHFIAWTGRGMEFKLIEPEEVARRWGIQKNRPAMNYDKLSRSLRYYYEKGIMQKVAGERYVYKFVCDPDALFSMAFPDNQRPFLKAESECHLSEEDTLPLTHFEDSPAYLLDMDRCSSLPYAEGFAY
# Sequence of ETV6 (P41212 whole entry): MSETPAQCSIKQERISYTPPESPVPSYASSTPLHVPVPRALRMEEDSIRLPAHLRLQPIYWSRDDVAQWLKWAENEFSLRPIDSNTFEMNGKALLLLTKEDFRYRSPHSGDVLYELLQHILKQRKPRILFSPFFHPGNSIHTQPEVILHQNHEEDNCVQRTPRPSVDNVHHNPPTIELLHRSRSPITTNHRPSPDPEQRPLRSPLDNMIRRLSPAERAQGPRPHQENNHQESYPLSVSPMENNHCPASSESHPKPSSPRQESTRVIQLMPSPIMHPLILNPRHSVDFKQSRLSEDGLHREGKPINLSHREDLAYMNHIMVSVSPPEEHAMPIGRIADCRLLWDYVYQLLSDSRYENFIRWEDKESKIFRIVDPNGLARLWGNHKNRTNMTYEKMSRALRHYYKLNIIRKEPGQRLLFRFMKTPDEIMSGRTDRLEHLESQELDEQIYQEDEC
# Sequence of ELF4 (Q99607 whole entry): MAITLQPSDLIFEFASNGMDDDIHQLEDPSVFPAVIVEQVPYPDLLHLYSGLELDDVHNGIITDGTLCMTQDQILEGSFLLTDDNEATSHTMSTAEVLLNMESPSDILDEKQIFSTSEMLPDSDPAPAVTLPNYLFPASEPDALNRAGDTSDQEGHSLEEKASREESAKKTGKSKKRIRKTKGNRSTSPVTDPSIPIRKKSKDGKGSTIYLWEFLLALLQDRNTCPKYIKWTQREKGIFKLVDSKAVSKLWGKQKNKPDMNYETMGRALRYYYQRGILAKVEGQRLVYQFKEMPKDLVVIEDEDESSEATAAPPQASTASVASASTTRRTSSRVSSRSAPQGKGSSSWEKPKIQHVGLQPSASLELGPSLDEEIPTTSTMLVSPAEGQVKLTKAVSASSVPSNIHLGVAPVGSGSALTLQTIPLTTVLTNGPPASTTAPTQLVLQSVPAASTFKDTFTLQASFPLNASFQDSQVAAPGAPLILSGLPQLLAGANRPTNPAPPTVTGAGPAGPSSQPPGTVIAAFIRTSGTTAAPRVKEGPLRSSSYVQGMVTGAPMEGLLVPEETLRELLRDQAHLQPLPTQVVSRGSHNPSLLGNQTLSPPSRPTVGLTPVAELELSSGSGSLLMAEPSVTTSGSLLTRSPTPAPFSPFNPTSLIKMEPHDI
sequence,measurement,setting,value
CCATGC,binding signal,[1],"1.1 fold enrichment (6-mer frequency, TF over GST control)"
same,binding signal,[2],"1.11 fold enrichment (6-mer frequency, TF over GST control)"
same,binding signal,[3],"1 fold enrichment (6-mer frequency, TF over GST control)"
same,binding signal,[4],"1.08 fold enrichment (6-mer frequency, TF over GST control)"
same,binding signal,[5],"1.01 fold enrichment (6-mer frequency, TF over GST control)"
same,binding signal,[6],"1.03 fold enrichment (6-mer frequency, TF over GST control)"
same,binding signal,[7],"1.06 fold enrichment (6-mer frequency, TF over GST control)"
same,binding signal,[8],"1.12 fold enrichment (6-mer frequency, TF over GST control)"
same,binding signal,[9],"1.12 fold enrichment (6-mer frequency, TF over GST control)"
